Hit rate of the full screen: of about 310,000 compounds, about 2,200 (0.71%) showed an effect of 50% or more. Effects have a minus sign here. This excerpt belongs to a sample that is enriched for strong results.
biological target: human ether-à-go-go-related gene (hERG) potassium channel (human, UniProt Q12809); assay: primary screen, population patch clamp on CHO cells stably expressing hERG; higher = less effect of the substance
Sequence (Q12809 whole entry, looked up): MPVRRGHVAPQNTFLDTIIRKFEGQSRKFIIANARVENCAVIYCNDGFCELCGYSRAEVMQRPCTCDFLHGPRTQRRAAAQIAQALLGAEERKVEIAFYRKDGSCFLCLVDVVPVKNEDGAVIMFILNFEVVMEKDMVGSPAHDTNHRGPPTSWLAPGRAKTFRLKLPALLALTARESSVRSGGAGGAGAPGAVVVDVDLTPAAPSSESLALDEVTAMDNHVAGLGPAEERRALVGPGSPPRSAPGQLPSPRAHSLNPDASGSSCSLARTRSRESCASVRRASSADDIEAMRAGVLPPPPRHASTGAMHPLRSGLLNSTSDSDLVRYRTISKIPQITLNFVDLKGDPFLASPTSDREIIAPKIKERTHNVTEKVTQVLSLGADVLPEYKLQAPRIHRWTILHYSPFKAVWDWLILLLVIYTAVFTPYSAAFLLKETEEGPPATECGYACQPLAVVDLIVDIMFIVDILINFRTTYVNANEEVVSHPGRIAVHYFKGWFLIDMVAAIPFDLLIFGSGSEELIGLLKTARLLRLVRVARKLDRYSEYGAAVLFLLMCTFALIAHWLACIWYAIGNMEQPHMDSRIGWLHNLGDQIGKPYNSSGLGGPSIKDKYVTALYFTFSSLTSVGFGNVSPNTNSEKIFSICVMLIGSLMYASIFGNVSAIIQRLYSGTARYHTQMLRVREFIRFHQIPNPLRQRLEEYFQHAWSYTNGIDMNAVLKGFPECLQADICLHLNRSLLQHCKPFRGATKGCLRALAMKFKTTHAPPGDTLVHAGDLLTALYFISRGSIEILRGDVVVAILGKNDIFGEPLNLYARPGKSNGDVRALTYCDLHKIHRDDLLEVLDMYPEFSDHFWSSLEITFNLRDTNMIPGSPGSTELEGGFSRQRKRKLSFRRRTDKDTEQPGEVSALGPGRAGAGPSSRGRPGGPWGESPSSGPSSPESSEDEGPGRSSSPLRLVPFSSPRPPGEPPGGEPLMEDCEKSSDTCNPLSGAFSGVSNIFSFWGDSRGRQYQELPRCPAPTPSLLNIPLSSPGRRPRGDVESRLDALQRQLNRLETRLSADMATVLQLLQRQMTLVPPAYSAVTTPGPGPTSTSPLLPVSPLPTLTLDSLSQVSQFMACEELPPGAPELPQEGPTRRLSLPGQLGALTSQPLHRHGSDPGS

First: O=C(CCc1ccc(S(=O)(=O)NCCc2ccccc2)cc1)NCc1ccco1
Second: CCOc1ccc(C(=O)C[n+]2ccc(C(=O)NCc3ccccc3)cc2)cc1.[Br-]
The “hERG current change (%, negative = inhibition) at 1uM” value of the first is higher: 6% for the first, 4.11% for the second.

First: COc1cccc2sc(NN)nc12
Second: CC(C)c1ccccc1OS(N)(=O)=O
The “hERG current change (%, negative = inhibition) at 1uM” value of the first is lower: 0.731% for the first, 4.02% for the second.

Compared with CN(C)CCCN=Cc1c(-c2ccccc2)[nH]n(-c2nc3ccccc3s2)c1=O, CCN(CC)CCCN=Cc1c(-c2ccccc2)[nH]n(-c2nc3ccccc3s2)c1=O is lower in “hERG current change (%, negative = inhibition) at 1uM” value: -58.1% for the first, -81.7% for the second.

Compared with O=c1c(C=NCCCO)c(-c2ccccc2)[nH]n1-c1nc2ccccc2s1, COCCCN=Cc1c(-c2ccccc2)[nH]n(-c2nc3ccccc3s2)c1=O is lower in “hERG current change (%, negative = inhibition) at 1uM” value: -2.36% for the first, -55.9% for the second.

First: CCCc1[nH]n(-c2nc3ccccc3s2)c(=O)c1C=NCCN1CCOCC1
Second: CCCN=Cc1c(CCC)[nH]n(-c2nc3ccccc3s2)c1=O
The “hERG current change (%, negative = inhibition) at 1uM” value of the first is higher: -4.58% for the first, -4.61% for the second.

First: CCCCCN=Cc1c(C)[nH]n(-c2nc3ccccc3s2)c1=O
Second: CCCc1[nH]n(-c2nc3ccccc3s2)c(=O)c1C=NCCCOC
The “hERG current change (%, negative = inhibition) at 1uM” value of the first is lower: -16.9% for the first, -9.11% for the second.

Going from CCCc1[nH]n(-c2nc3ccccc3s2)c(=O)c1C=NCCCN(CC)CC to CCCc1[nH]n(-c2nc3ccccc3s2)c(=O)c1C=NCC(C)C, the “hERG current change (%, negative = inhibition) at 1uM” value rises from -57.6% to 6.14%.

Compared with O=c1c(C=NCCCn2ccnc2)c(-c2ccccc2)[nH]n1-c1nc2ccccc2s1, CCCN=C(C)c1c(-c2ccccc2)[nH]n(-c2nc3ccccc3s2)c1=O is higher in “hERG current change (%, negative = inhibition) at 1uM” value: -26.9% for the first, 7.75% for the second.

Compared with Cn1ccc(NC(=O)c2ccc(Cl)cc2)n1, C/C(=N\NC(=O)c1cc(C)[nH]n1)c1ccc(-c2ccccc2)cc1 is higher in “hERG current change (%, negative = inhibition) at 1uM” value: 11% for the first, 13.7% for the second.

Going from CCC(C)N1C(=O)CCC1C(=O)N1CCN(c2ccccc2F)CC1 (stereo not shown) to O=C(c1nn(Cc2ccccc2)c(=O)c2ccccc12)N1CCN(c2ccccn2)CC1, the “hERG current change (%, negative = inhibition) at 1uM” value falls from 17% to -14.5%.

Compared with CC(=O)N1CCN(C2=NC(=O)C(=C3CCCCC3)S2)CC1, CN1CCN(C(=O)c2ccc3c(Cl)c4c(nc3c2)CCCC4)CC1 is higher in “hERG current change (%, negative = inhibition) at 1uM” value: -2.21% for the first, -0.735% for the second.

First: CCCNC(=O)C1CC(=O)N(c2ccc(OCC(=O)Nc3cccc(C)c3C)cc2)C1 (stereo not shown)
Second: COc1ccc(CN2[C@@H](CC(C)=O)c3ccc(/C=C/C(C)=O)cc3S2(=O)=O)cc1
The “hERG current change (%, negative = inhibition) at 1uM” value of the first is higher: 11% for the first, -0.639% for the second.

Compared with Cc1cc(C)c2nc(C(F)(F)F)nc(NCCCN3CCOCC3)c2c1, Cc1cc(OCC(=O)NCCCN2CCCC2=O)c2c(C)cc(=O)oc2c1 is higher in “hERG current change (%, negative = inhibition) at 1uM” value: 9.96% for the first, 19% for the second.

Going from CCC(C)(C)C1CCc2[nH]nc(C(=O)O)c2C1 (stereo not shown) to CCc1cc2c(SCC(=O)N(C)C3CCS(=O)(=O)C3)ncnc2s1 (stereo not shown), the “hERG current change (%, negative = inhibition) at 1uM” value falls from 11.9% to -7.21%.

Going from CC(=O)NS(=O)(=O)c1ccc(NC(=O)C2C3C=CC(C3)C2C(=O)O)cc1 (stereo not shown) to CN(C(=O)CSc1nc2cc(C(=O)O)ccc2c(=O)n1Cc1ccccc1)C1CCS(=O)(=O)C1 (stereo not shown), the “hERG current change (%, negative = inhibition) at 1uM” value rises from 7.33% to 17.6%.

First: Cc1ccc2c(c1)Oc1ccc(NC(=O)CCCl)cc1C(=O)N2
Second: Cc1cc2c(=O)n(Cc3ccco3)c(SCC(=O)NCc3ccco3)nc2s1
The “hERG current change (%, negative = inhibition) at 1uM” value of the first is higher: 3.94% for the first, -0.915% for the second.

First: O=C(c1nn(Cc2ccccc2)c(=O)c2ccccc12)N1CCN(C/C=C/c2ccccc2)CC1
Second: CC(=O)c1ccc(N2CCN(C(=O)c3nn(Cc4ccccc4)c(=O)c4ccccc34)CC2)cc1
The “hERG current change (%, negative = inhibition) at 1uM” value of the first is higher: -38.3% for the first, -72.9% for the second.

First: Cn1cc([N+](=O)[O-])c(C(=O)NC2CCCCCC2)n1
Second: COc1ccccc1NC(=O)CSc1nnc(C2CCCCC2)n1-c1ccccc1
The “hERG current change (%, negative = inhibition) at 1uM” value of the first is higher: 15.5% for the first, 2.23% for the second.

Going from CCOc1cc(-c2nc3cc(C)ccn3c2NCC2CCCO2)ccc1O (stereo not shown) to COc1ccc(-c2nc3cc(C)ccn3c2NCC2CCCO2)cc1OC.Cl (stereo not shown), the “hERG current change (%, negative = inhibition) at 1uM” value falls from -47.3% to -55.3%.

First: COc1cc(-c2nc3ccccn3c2NCC2CCCO2)ccc1O (stereo not shown)
Second: O=C(CSc1nc2c(sc3ccccc32)c(=O)n1Cc1ccco1)NCC1CCCO1 (stereo not shown)
The “hERG current change (%, negative = inhibition) at 1uM” value of the first is higher: 2.7% for the first, -0.521% for the second.

Compared with CCc1cc2c(=O)n(Cc3ccco3)c(SCC(=O)N(C)C3CCS(=O)(=O)C3)nc2s1 (stereo not shown), CCc1cc2c(=O)n(Cc3ccco3)c(SCC(=O)NC3CCS(=O)(=O)C3)nc2s1 (stereo not shown) is higher in “hERG current change (%, negative = inhibition) at 1uM” value: -85.4% for the first, -29.7% for the second.

Going from CCN(C(=O)CSc1nc2cc(Cl)ccc2c(=O)n1CC(C)C)C1CCS(=O)(=O)C1 (stereo not shown) to CC(C)Cn1c(SCC(=O)N(C)C2CCS(=O)(=O)C2)nc2cc(Cl)ccc2c1=O (stereo not shown), the “hERG current change (%, negative = inhibition) at 1uM” value falls from 10.7% to 4.62%.

Going from CCc1cc2c(=O)n(Cc3ccco3)c(SCC(=O)NCC3CCCO3)nc2s1 (stereo not shown) to CCN(C(=O)CSc1nc2cc(Cl)ccc2c(=O)n1Cc1ccco1)C1CCS(=O)(=O)C1 (stereo not shown), the “hERG current change (%, negative = inhibition) at 1uM” value falls from -60.5% to -70.2%.

Going from CN(C(=O)CSc1nc2ccc(Br)cc2c(=O)n1Cc1ccco1)C1CCS(=O)(=O)C1 (stereo not shown) to COCCn1c(SCC(=O)N(C)C2CCS(=O)(=O)C2)nc2ccccc2c1=O (stereo not shown), the “hERG current change (%, negative = inhibition) at 1uM” value rises from -83.1% to 4.99%.

First: O=C(CCN1C(=O)/C(=C/c2ccc(F)cc2)SC1=S)NNC(=O)c1cccnc1
Second: O=C(C[n+]1cccc(CNC(=O)c2ccc(OC(F)F)cc2)c1)c1ccccc1.[Cl-]
The “hERG current change (%, negative = inhibition) at 1uM” value of the first is lower: 1.06% for the first, 2.3% for the second.

First: COc1cc(/C=N\NC(=O)C(C)(C)O)ccc1OC/C=C/c1ccccc1
Second: COc1ccc(C(=O)C[n+]2cn(C(F)F)c3ccccc32)c(F)c1.[Br-]
The “hERG current change (%, negative = inhibition) at 1uM” value of the first is higher: 13% for the first, -0.738% for the second.

Compared with O=C(C[n+]1ccc(C(=O)NCc2ccccc2)cc1)c1ccc(OC(F)F)cc1.[Br-], O=C(C[n+]1cn(C(F)F)c2ccccc21)c1ccc(OC(F)F)cc1.[Br-] is higher in “hERG current change (%, negative = inhibition) at 1uM” value: -81.2% for the first, -53.7% for the second.

O=C(C[n+]1cn(C(F)F)c2ccccc21)c1ccc(Br)cc1.[Br-] was tested, and the “hERG current change (%, negative = inhibition) at 1uM” value was 3.52%.
